# Experimental data taken from the supplement of paper PMC12669032.
# Unmarked numbers belong to inactive results.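 Rule for the calls: active = AUC reduced over 20% with Padj below 0.05 in at least 2 of 3 replicates; inactive = otherwise.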
# Test system: Bacteroides dorei
# Experiment: growth AUC relative to DMSO control (median of replicates) (fraction); higher = more growth (less inhibition), active = hit call of the paper
# Settings: 20 µM; 24 h
# Outline: (§1)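 OD600 was recorded every hour for 24 h in anaerobic monocultures of gut bacteria kept at 37 °C in mGAM, seeded at OD600 0.05 and given 20 µM compound in 1% DMSO. The area under each growth curve was scaled to the plate median of solvent-only wells, or to row and column medians for the industrial chemical plate. Before this step, the minimum OD was set to 0. Reported values are medians of three biological replicates run on separate days.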
row,Structure (SMILES),growth AUC
1,O=C(NC(=O)c1c(F)cccc1F)Nc1cc(Cl)c(Oc2ncc(C(F)(F)F)cc2Cl)c(Cl)c1,0.988
2,COC(=O)NCc1cc(/C(C)=N\OCc2cccc(C)n2)ccc1Cl,0.949
3,NCCO.O=C(O)c1nc(Cl)ccc1Cl,0.987
4,CC(=O)O.NC(N)=NCCCCCCCCNCCCCCCCCN=C(N)N,0.638 (active)
5,CC1(C)CN=C(NN=C(/C=C/c2ccc(C(F)(F)F)cc2)/C=C/c2ccc(C(F)(F)F)cc2)NC1,1.03
6,CCCN(CC)CC1COC2(CCC(C(C)(C)C)CC2)O1 (stereo unspecified),1.07
7,CCCOP(=S)(OCCC)SCC(=O)N1CCCCC1C (stereo unspecified),0.968
8,CNC(=O)ON=C(CS(C)=O)C(C)(C)C (stereo unspecified),1.01
9,Cc1ccccc1C(=O)Nc1cccc(OC(C)C)c1,1
10,COC(=O)/C(C)=C/OP(=S)(OC)OC,0.985

# Test system: Bacteroides stercoris
# Experiment: as above
# Settings: 20 µM; 24 h
# Outline: as §1
row,Structure (SMILES),growth AUC
1,CN(C)c1nc(=O)n(C2CCCCC2)c(=O)n1C,1.07
2,Nc1c(Cl)c(Cl)c(Cl)c(Cl)c1Cl,0.945
3,Oc1ccc(-c2ccccc2)cc1,0.815
4,Cn1cc(-c2ccccc2)c(=O)c(-c2cccc(C(F)(F)F)c2)c1,1.06
5,CCCOCC(=Nc1ccc(Cl)cc1C(F)(F)F)n1ccnc1,1.16
6,O=P(O)(O)CCCl,1.08
7,CCNc1nc(NC(C)C)[nH]c(=O)n1,0.998
8,CC1=NNC(=O)N(/N=C/c2cccnc2)C1,1.01
9,S=C1NCCN1,1.13
10,COC(=O)N(C(=O)N1CO[C@@]2(C(=O)OC)Cc3cc(Cl)ccc3C2=N1)c1ccc(OC(F)(F)F)cc1,0.965
11,Clc1ccccc1Cl,0.991
12,C#CCC1=C(C)C(OC(=O)C2C(C=C(C)C)C2(C)C)CC1=O (stereo unspecified),1.01
13,Cc1nnc(-c2ccccc2)c(=O)n1N,0.945
14,COC(=O)c1ccccc1CS(=O)(=O)NC(=O)Nc1nc(OC)cc(OC)n1,0.969
15,CCCCCCCCCc1ccc(O)cc1,0.0469 (active)
16,COP(N)(=S)Oc1ccccc1C(=O)OC(C)C (stereo unspecified),0.979
17,O=C(NCCc1ncc(C(F)(F)F)cc1Cl)c1ccccc1C(F)(F)F,0.951
18,CCN(Cc1ccc(Cl)nc1)/C(=C/[N+](=O)[O-])NC,0.939
19,N#Cc1c(Cl)c(Cl)c(Cl)c(C#N)c1Cl,0.566 (active)

row,Structure (SMILES),growth AUC
1,N#CN=C1SCCN1Cc1ccc(Cl)nc1,1.22
2,CCCCC(C#N)(Cn1cncn1)c1ccc(Cl)cc1 (stereo unspecified),0.861
3,O=C1C(Cl)=C(Cl)C(=O)c2ccccc21,0.962
4,CCOP(=S)(OCC)SCS(=O)(=O)CC,1.09
5,Nc1c(Cl)c(F)nc(OCC(=O)O)c1Cl,0.999
6,Nc1ccc(Cl)cc1,1.03
7,CCNS(=O)(=O)C(F)(F)C(F)(F)C(F)(F)C(F)(F)C(F)(F)C(F)(F)C(F)(F)C(F)(F)F,0.896
8,Cl.NC1=NCCN1Cc1ccc(Cl)nc1,1.14
9,CNC(=O)c1cc(Cl)cc(C)c1NC(=O)c1cc(Br)nn1-c1ncccc1Cl,0.946
10,O=C(NC(=O)c1c(F)cccc1F)Nc1cc(Cl)c(Oc2ncc(C(F)(F)F)cc2Cl)c(Cl)c1,1.07
11,COC(=O)NCc1cc(/C(C)=N\OCc2cccc(C)n2)ccc1Cl,0.939
12,NCCO.O=C(O)c1nc(Cl)ccc1Cl,1.02
13,CC(=O)O.NC(N)=NCCCCCCCCNCCCCCCCCN=C(N)N,0.186 (active)
14,CC1(C)CN=C(NN=C(/C=C/c2ccc(C(F)(F)F)cc2)/C=C/c2ccc(C(F)(F)F)cc2)NC1,0.902
15,CCCN(CC)CC1COC2(CCC(C(C)(C)C)CC2)O1 (stereo unspecified),0.87
16,CCCOP(=S)(OCCC)SCC(=O)N1CCCCC1C (stereo unspecified),0.892
17,CNC(=O)ON=C(CS(C)=O)C(C)(C)C (stereo unspecified),0.97
18,Cc1ccccc1C(=O)Nc1cccc(OC(C)C)c1,0.993
19,COC(=O)/C(C)=C/OP(=S)(OC)OC,1.02

# Test system: Bacteroides thetaiotaomicron
# Experiment: as above
# Settings: 20 µM; 24 h
# Outline: as §1
row,Structure (SMILES),growth AUC
1,CN(C)c1nc(=O)n(C2CCCCC2)c(=O)n1C,1.05
2,Nc1c(Cl)c(Cl)c(Cl)c(Cl)c1Cl,0.968
3,Oc1ccc(-c2ccccc2)cc1,0.985
4,Cn1cc(-c2ccccc2)c(=O)c(-c2cccc(C(F)(F)F)c2)c1,0.967
5,CCCOCC(=Nc1ccc(Cl)cc1C(F)(F)F)n1ccnc1,0.934
6,O=P(O)(O)CCCl,1.01
7,CCNc1nc(NC(C)C)[nH]c(=O)n1,1
8,CC1=NNC(=O)N(/N=C/c2cccnc2)C1,1.02
9,S=C1NCCN1,1.01
10,COC(=O)N(C(=O)N1CO[C@@]2(C(=O)OC)Cc3cc(Cl)ccc3C2=N1)c1ccc(OC(F)(F)F)cc1,0.873
11,Clc1ccccc1Cl,0.986
12,C#CCC1=C(C)C(OC(=O)C2C(C=C(C)C)C2(C)C)CC1=O (stereo unspecified),1.01
13,Cc1nnc(-c2ccccc2)c(=O)n1N,1.02
14,COC(=O)c1ccccc1CS(=O)(=O)NC(=O)Nc1nc(OC)cc(OC)n1,1.02
15,CCCCCCCCCc1ccc(O)cc1,1.01
16,COP(N)(=S)Oc1ccccc1C(=O)OC(C)C (stereo unspecified),0.998
17,O=C(NCCc1ncc(C(F)(F)F)cc1Cl)c1ccccc1C(F)(F)F,0.973
18,CCN(Cc1ccc(Cl)nc1)/C(=C/[N+](=O)[O-])NC,0.972
19,N#Cc1c(Cl)c(Cl)c(Cl)c(C#N)c1Cl,0.0851 (active)

row,Structure (SMILES),growth AUC
1,N#CN=C1SCCN1Cc1ccc(Cl)nc1,0.999
2,CCCCC(C#N)(Cn1cncn1)c1ccc(Cl)cc1 (stereo unspecified),0.984
3,O=C1C(Cl)=C(Cl)C(=O)c2ccccc21,0.996
4,CCOP(=S)(OCC)SCS(=O)(=O)CC,0.996
5,Nc1c(Cl)c(F)nc(OCC(=O)O)c1Cl,0.991
6,Nc1ccc(Cl)cc1,1.05
7,CCNS(=O)(=O)C(F)(F)C(F)(F)C(F)(F)C(F)(F)C(F)(F)C(F)(F)C(F)(F)C(F)(F)F,0.993
8,Cl.NC1=NCCN1Cc1ccc(Cl)nc1,1.04
9,CNC(=O)c1cc(Cl)cc(C)c1NC(=O)c1cc(Br)nn1-c1ncccc1Cl,0.967
10,O=C(NC(=O)c1c(F)cccc1F)Nc1cc(Cl)c(Oc2ncc(C(F)(F)F)cc2Cl)c(Cl)c1,1.03
11,COC(=O)NCc1cc(/C(C)=N\OCc2cccc(C)n2)ccc1Cl,0.995
12,NCCO.O=C(O)c1nc(Cl)ccc1Cl,1.04
13,CC(=O)O.NC(N)=NCCCCCCCCNCCCCCCCCN=C(N)N,0.0333 (active)
14,CC1(C)CN=C(NN=C(/C=C/c2ccc(C(F)(F)F)cc2)/C=C/c2ccc(C(F)(F)F)cc2)NC1,1.03
15,CCCN(CC)CC1COC2(CCC(C(C)(C)C)CC2)O1 (stereo unspecified),1.02
16,CCCOP(=S)(OCCC)SCC(=O)N1CCCCC1C (stereo unspecified),0.873
17,CNC(=O)ON=C(CS(C)=O)C(C)(C)C (stereo unspecified),1.02
18,Cc1ccccc1C(=O)Nc1cccc(OC(C)C)c1,0.928
19,COC(=O)/C(C)=C/OP(=S)(OC)OC,0.978
